This note sets out measurements from PubChem BioAssay AID493194 (Broad Institute, 2011).

Each structure is given as a SMILES string. Potency and affinity values are given separately. Results filed as inconclusive are left out. Entries that show only a call come without a potency. The source made the active and inactive calls.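 How the source made its calls: active means a valid curve of falling signal whose half-effect concentration is at most ten times the top tested dose; inconclusive means flat curve at 30 to 70% inhibition, or poor fit; inactive means signal rise, flat within 30%, or potency beyond limit.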

Chain of Scavenger receptor class B member 1 (Mus musculus) (Q61009 whole entry, looked up): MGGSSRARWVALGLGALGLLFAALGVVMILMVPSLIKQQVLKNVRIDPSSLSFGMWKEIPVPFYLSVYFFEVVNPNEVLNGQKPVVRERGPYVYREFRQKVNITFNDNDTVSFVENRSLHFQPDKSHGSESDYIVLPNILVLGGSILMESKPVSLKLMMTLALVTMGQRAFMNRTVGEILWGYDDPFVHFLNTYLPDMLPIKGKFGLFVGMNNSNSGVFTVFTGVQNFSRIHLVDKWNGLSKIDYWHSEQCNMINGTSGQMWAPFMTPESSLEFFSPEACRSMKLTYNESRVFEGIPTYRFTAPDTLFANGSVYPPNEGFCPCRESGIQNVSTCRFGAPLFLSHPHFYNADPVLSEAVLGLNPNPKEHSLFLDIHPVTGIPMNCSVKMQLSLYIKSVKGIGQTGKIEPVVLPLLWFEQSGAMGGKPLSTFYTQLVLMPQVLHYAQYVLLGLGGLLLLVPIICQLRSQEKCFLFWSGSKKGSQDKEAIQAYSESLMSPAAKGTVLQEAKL

The experiment addresses Scavenger receptor class B member 1 (Mus musculus) (UniProt Q61009). The experiment is described as follows: mouse SR-BI DiI-HDL uptake blockers – ldlA[mSR-BI] cells, fluorescence, cherry pick, dose response (AID 493194).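 Further: CHO cells lacking LDL receptor and overexpressing mouse SR-BI; cellular uptake of fluorescently labeled HDL measured as cell fluorescence.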 The following applies: CHO ldlA[mSR-BI] DiI-HDL uptake fluorescence, 3 h; series mostly up to 35 µM.
On to `O=C(Nc1ccccc1F)OC1CN2CCC1CC2` (configuration not stated), for which the result was inactive.

Take `CNC1(c2ccc(F)cc2)CCCCC1`: the call was inactive.

Regarding `O=c1cccc2n1CC1CC2CN(S(=O)(=O)c2cc(Cl)ccc2Cl)C1` (configuration not stated), the outcome was inactive.

Take `CCCCCCn1c(=O)c(C(=O)Nc2cnccn2)c(O)c2ccccc21`: the outcome was inactive.

`O=S1(=O)N(CCN2CC=C(c3c[nH]c4cc(F)ccc34)CC2)c2cccc3c2N1CCC3`: the result was inactive.

Take `CC(C)(C)c1ccc(S(=O)(=O)N2CC3CC(C2)c2cccc(=O)n2C3)cc1` (configuration not stated): the result was inactive.

On to `COc1ccc(NC(=O)C2C3CCC(O3)C2C(=O)O)c(OC)c1` (configuration not stated), for which the result was inactive.
